# The supplement of paper PMC11417369
# ± gives the standard deviation of the averaged measurements. In all, about 25,000 sequences were measured (“ln(normalized median fluorescence intensity)”: median about 8.9, highest 2% from about 10 on). Shown is part of a subset that was picked to be rich in the highest values.
# Tested on: PfAP2-LT AP2 domain (GST-tagged)
# Assay: gcPBM binding intensity (ln(normalized median fluorescence intensity)); higher = stronger DNA binding
# Method in brief: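 Each value is the highest Masliner-normalised natural-log median intensity across replicate spots of either orientation of a probe. The probes were primer-extended double-stranded 36-bp intergenic genomic sequences on an Agilent 4 × 180k array, alongside negative controls, exposed for 1 h to GST-tagged P. falciparum DNA-binding domains expressed in E. coli. Bound protein was picked up with Alexa488 anti-GST antibody and scanned at 488 nm.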
row,Sequence,gcPBM binding intensity (ln)
1,ATATATATATATGTTAGTACTTATATTGAAATGGTA [XGTACX_site1406],9.05 ± 0.042
2,TATTAAACTGGACACACACACACACCCATATATAAA [CACACA_site4579],10.15 ± 0.021
3,GACACCCATAAATATACACACGCACAACACAAAATA [CACACA_site8944],9.46 ± 0.38
4,TTATTTATAATATATACACACTAACATTATTTATCC [CACACA_site4835],8.8 ± 0.51
5,AAAAAAAAAAAAAAAAAAAAATATATATATATATAT [GTGCAC_negctrl_site426],9.67 ± 0.085
6,ATATATATTTATATATGTACATATTTTTGTGTATTT [XGTACX_site1183],9.14 ± 0.44
7,TCTCATAGTAGACACACACACACACGCACATATATA [CACACA_site6916],10.1 ± 0.31
8,TATATATATAGACACACACACACATATATATATATA [CACACA_site9366],10.02 ± 0.042
9,TTATCTCTACAAAGTGCACACACGTAAAAACATATA [CACACA_site3957],9.09 ± 0.35
10,TTAATTTTTTTTTAAACACACATTTTTTTATTTAAG [CACACA_site2738],8.42 ± 0.54
11,AATATAAGAAAAATAACACACACATAAACATATATA [CACACA_site8899],9.54 ± 0.35
12,TACAGATATAAACACACACACATATATATATATATA [CACACA_site4846],10.05 ± 0.092
13,TATTAAACGAAACACACACACACACCCATATATAAA [CACACA_site759],10.23 ± 0.099
14,CATACATAGAAACACACACACACACCCACCCACAAA [CACACA_site494],10.19 ± 0.028
15,CTAAATATATAAAAAAGTACAAAATAAATAATAATT [XGTACX_site2442],8.79 ± 0.46
16,ACACATATATATATATATATATATATATATATATAT [CACACA_negctrl_site1766],9.935 ± 0.035
17,TATTAATATGGTAATACACACTAATATACTTTTGTT [CACACA_site6860],8.89 ± 0.5
18,AGTGAATATTACGAAACACACAAAAAAATACATTTC [CACACA_site511],9.09 ± 0.38
19,ATACTAAAAAGTATCTGTACTTATTTTAAAAATAAA [XGTACX_site4116],8.19 ± 0.53

row,Sequence,gcPBM binding intensity (ln)
1,TAAATTAAAAAACACACACACAAAAAAAAAAAAAAA [CACACA_site2263],9.41 ± 0.51
2,AAGTAATACAACACGCACATATATATATATATATAT [GTGCAC_negctrl_site89],10.3 ± 0.25
3,TATGCACCCAGACACACACACACAACTAAAAAATAA [CACACA_site2567],9.8 ± 0.35
4,AAATAATCATAAAATAAACACACATATATAAATATA [CACACA_site7981],8.89 ± 0.42
5,TGCCTTATTAAAAGAATTACACATATTTAATCGAAA [GTGCAC_negctrl_site153],8.31 ± 0.39
6,AAAAAAAAAAAACACACACACACACCCATATATAAA [CACACA_site1170],9.995 ± 0.064
7,TATAGATACATATACACACACACACCGACATATATA [CACACA_site9138],10.2 ± 0.14
8,TTCGTTATATTTTGATGTACTGATTCATATATATAT [XGTACX_site1835],9.09 ± 0.42
9,AAAATTTATAGTATGGTGCATAAAAATATATATATA,8.82 ± 0.46
10,TATAAACACCCATATAAACACACATACATACATACA [CACACA_site8791],9.51 ± 0.33
11,AGTATACGCAGACACACACACACATATATATATATA [CACACA_site1735],10.22 ± 0.042
12,TGAACTCATAGGAAAACACACATATGTGCAATATAT [CACACA_site6231],9.12 ± 0.36
13,TATATATATTATAATACATGCGGTGATGAAAGTTAT [TGCATGCA_site924],9.07 ± 0.58
14,AAAAGAAAAAGAAAAACACACATAAATATAAATATA [CACACA_site1879],8.93 ± 0.64
15,ATATTTTGTATAATCACACACACTATTCTTAAATAG [CACACA_site7270],9.23 ± 0.37
16,TAATATACATAATAATGTACATATTTTCATATATAC [XGTACX_site6913],8.74 ± 0.35
17,TATATGTAAATGGACACACACATATATATATATATA [CACACA_site3659],10 ± 0.13
18,TATATCTATAATATTACACACATATATTTATATTTT [CACACA_site7595],8.95 ± 0.33
19,AATTGTTCGATATATGCACACAGTTTTGTTATTTTT [CACACA_site1615],9.25 ± 0.34

row,Sequence,gcPBM binding intensity (ln)
1,TGTAATAAATAGTACACACACACATATTTATATATC [CACACA_site6770],9.72 ± 0.23
2,TATACTTTATATATTTTGTATATATATTTTTTTTAT [TGCATGCA_negctrl_site530],8.8 ± 0.48
3,ATGTAGACTGAAACCACACACACATATATATATATA [CACACA_site606],10.2 ± 0.2
4,TATATACACGCACATACACACAAATAAAAAAACACC [CACACA_site7578],9.67 ± 0.31
5,AAAGAAAAAAAAAAAAAAAAAAAAAAAATTATACAT [CACACA_negctrl_site7],8.45 ± 0.64
6,AAAAATATGCTTCCATGTACTTAAAAAAAAAATTTA [XGTACX_site3617],8.34 ± 0.47
7,AGTATAAAATTTGGTTGTACATTTTTAAAAAAATTA [XGTACX_site7519],8.29 ± 0.42
8,CACACCCACCAACACACACACAAAAAAAAAAAGAAA [CACACA_site500],9.56 ± 0.47
9,CACATACACATACACATACACACGCATAGAAACATA [CACACA_site2136],9.71 ± 0.28
10,TTTTGAAGAAAATTCTTTTTTTTTTTTTTTTGTAAA [CACACA_negctrl_site102],7.76 ± 0.65
11,CACAAAAATAGACACACACACATATAAATAAATATA [CACACA_site6598],9.7 ± 0.38
12,GGTATACACAAGTATACACACATATAAATATAAATA [CACACA_site7511],9.16 ± 0.49
13,TAATTTTTGAAACACACACACATATATATATATATA [CACACA_site94],9.885 ± 0.0071
14,TCATCATATTATATATGTACATATATAATAATTTAT [XGTACX_site1625],8.62 ± 0.42
15,CACACAAAGGAATATACACACATATTTATATTTATA [CACACA_site7841],9.21 ± 0.44
16,TAGTATAATATGAACACACACACACCCACAAAAAAA [CACACA_site2009],10 ± 0.29
17,ATCAACAAAACATACACACACATATATATATATATA [CACACA_site2989],10.32 ± 0.057
18,ACTCTCTTATATTAAACACACATATATATATGTATA [CACACA_site2703],8.99 ± 0.42
